Source: PubChem BioAssay (NCATS)
Results filed as inconclusive are left out. Unmarked numbers belong to inactive results. Active and inactive are the calls of the source. The call rests on the fitted dose curve; in most records, active means well fitted cell-killing curve with a large enough effect; inconclusive means small, poorly fitted or top-dose-only effect, or effect the other way; inactive means flat fitted curve, though single readings scatter.

Test system: Tov112D
Assay: Primary qHTS to identify gynecologic anti-cancer compounds using libraries of approved drugs and bioactive compounds (AID 1345084); further: nearly all actives have a fitted effect of over 55% in size
Details: Gynecologic cancer cell panel viability, ATPlite luminescence, 48 h; series mostly up to 57.5 µM; activity change, negative = cytotoxicity: at the top concentration
Summary of the method: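 Five-point cytotoxicity, 48 h drug exposure at 37 C, 5% CO2, on cells seeded 16 h beforehand. ATP content read by ATPlite luminescence.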
On the % scale 0 is the no-effect control and ±100 the full control effect; potency means the concentration at half of the fitted maximal effect.

Structure (SMILES)	activity change, negative = cytotoxicity	Potency
CC1(C)CC[C@]2(C(=O)O[C@@H]3O[C@H](CO)[C@@H](O)[C@H](O)[C@H]3O)CC[C@]3(C)C(=CCC4[C@@]5(C)CC[C@H](O[C@@H]6O[C@H](C(=O)O)[C@H](O)[C@H](O)[C@H]6O)C(C)(C)C5CC[C@]43C)[C@@H]2C1 (some centres not stated)	21.6% [at 25.3 µM]	–
COc1ccc(CCCN2CCC(COC(c3ccccc3)c3ccccc3)CC2)cc1	-2.24%	–
C=C1C(=O)O[C@@H]2C[C@]3(C)[C@@H](CCC(C)O)[C@@H]3C[C@H]12 (some centres not stated)	-3.72%	–
CC(C)CCCCC(=O)N[C@@H](CO)C(=O)N[C@@H](CC(C)C)C(=O)[C@@]1(CO)CO1	-5.04%	–
C=C1C(=O)OC2CC(C)=C(C(C)CCCOC(C)=O)C(OC(=O)CC(C)CC)C12 (configuration not stated)	-25.5% [at 25.3 µM]	–
COc1ccccc1S(=O)(=O)Nc1ccc2c(c1)CN(C)C(=O)N2	-26.8%	–
N#C/C(=C1\Nc2ccccc2S1)c1ccnc(NCCc2cccnc2)n1	-23.5%	–
O=C(c1ccccc1)c1c(O)cc(O)cc1O[C@@H]1O[C@H](CO)[C@@H](O)[C@H](O)[C@H]1O	–	11.2 µM (active)
CC(O)(C(=O)O)C1CCC2(C)C1CCC1(C)C2CCC2C3(C)CCC(O)C(C)(COC4OC(CO)C(O)C(O)C4O)C3CCC21C (configuration not stated)	–	8.91 µM (active)
O=C(Nc1ccc(-c2ccnc(Nc3ccc(N4CCOCC4)cc3)n2)cc1)C1CCCN1 (configuration not stated)	2.65%	–
COc1cc(CCc2cc(NC(=O)c3ccc(N4CC(C)NC(C)C4)cc3)n[nH]2)cc(OC)c1 (configuration not stated)	-30.9%	–
C=CC(=O)N1CCCC(n2nc(-c3ccc(Oc4ccccc4)cc3)c3c(N)ncnc32)C1 (configuration not stated)	-5.54%	–
